# The full list was thinned out, with hits kept by preference.
# mHTT CaM bind – inhibitors of human mutant huntingtin-calmodulin interaction. P42858. AlphaScreen His-mHTT/GST-CaM binding, luminescence. inhibition, % at 15 µM. hit rate 3.6% among 190,000. AID 1671202;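 further: 0% = both proteins with DMSO and 100% = one protein alone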
# Pf apPOL block – Pf-apPOL DNA polymerase inhibition; Recombinant Pf-apPOL, molecular beacon fluorescence, 1.5 h; AID 1794808; hit rate 0.25% among 210,000; inhibition, % at 10 µM
# The depositor's hits bear a star; . = not tested or not shown; ! = repeats disagree. No stated cut-off is given here; in the data, active means inhibition above about 50%; inactive means the rest.
SMILES,mHTT CaM bind,Pf apPOL block
Oc1c(C=NCc2ccc(Cl)cc2Cl)[nH]c2ccc(Br)c(Cl)c12,58*,0
CCN1c2ccccc2C(=O)NC12CCN(C(=O)c1ccc(C#N)cc1)CC2,10,1
O=C(CCC1CCCN(C(=O)Nc2ccccc2F)C1)NCc1cccc(Cl)c1 (stereo unspecified),-5,-4
COc1ccc(-c2nc3ccc(C)cn3c2NC(=O)C2CCCCC2)cc1OC,36,3
CC1(C)Cc2cccc(OCC(=O)NC3CCCCC3)c2O1,-6,-3
O=C(Nc1ccccc1C(F)(F)F)OCCCN1CCC2(CCC(c3ccccc3)CC2)C1=O (stereo unspecified),93*,0
Cc1ccc(CNC(=O)c2cc(-c3ccc(Br)s3)nc3ccccc23)o1,96*,-6
CCc1ccc(C2C(C#N)=C(N)N(c3ccccc3)C3=C2C(=O)CC(C)(C)C3)s1 (stereo unspecified),50*,-8
COC(CNC(=O)c1ccc(N2CCN(c3ccccn3)CC2)c([N+](=O)[O-])c1)OC,9,2
COc1cc([N+](=O)[O-])ccc1-c1ccc(C(=O)Nc2ccc(N3CCCCC3)cc2)o1,51*,-5
O=C(CN1CCCC1)N1N=C(c2ccccc2)CC1c1ccc2c(c1)OCO2 (stereo unspecified),99*,4
Cc1ccc(S(=O)(=O)Nc2cccc(F)c2)cc1,-7,-1
CC1=C(C(=O)Nc2ccc(Cl)cc2)C2(CCCCC2)OC1=O,0,-3
CCCN1CCN(c2ncc3c(n2)CCN(Cc2ccc(N(C)C)cc2)C3)CC1,53*,-4
COc1cccc(C2CC(c3cccc(C)c3)=NN2C(=O)CN2CCCC2)c1 (stereo unspecified),100*,6
O=C(Nc1ccc(F)cc1)c1ccc(Br)cc1,-3,-1
Cc1cc(C)nc(NC(c2ccco2)c2ccc3cccnc3c2O)n1 (stereo unspecified),100*,-3
Cc1ccc2ccc(C(Nc3ccccn3)c3ccc(O)cc3)c(O)c2n1 (stereo unspecified),93*,2
Oc1ccc(-c2nc(-c3ccc(F)cc3)c(-c3ccncc3)[nH]2)cc1,.,17
c1ccc(Nc2nc(N3CCCC3)nc(N3CCNCC3)n2)cc1,10,-11
O=C1OC(c2cccs2)=N/C1=C/c1ccccc1,5,4
CC(C)(C)[C@H]1CCC(=O)N([C@H](COc2ccccc2)Cc2ccccc2)CC1,64*,9
Cc1ccc(C)c(C(C)Sc2ncccc2C(=O)O)c1 (stereo unspecified),.,1
CCOc1ccc(NC(=O)c2cc(Cl)ccc2Cl)c([N+](=O)[O-])c1,6,-24
Cc1cccc(N2COc3ccc(Cl)cc3C2)c1C,96*,0
SMILES,mHTT CaM bind,Pf apPOL block
CC1CC(=O)Nc2c1c(NC(=O)c1cc(-c3ccc(F)cc3)n[nH]1)nn2C (stereo unspecified),1,-7
Clc1nc(C(Cl)(Cl)Cl)nc2ccccc12,100*,2
NC(=O)c1c(NC(=O)c2ccco2)sc2c1CCCCC2,3,-2
O=C(c1n[nH]c2c1CCCC2)N1CCCC2(C1)Nc1ccccc1NC2=NC1CCCC1 (stereo unspecified),92*,-2
N#Cc1ccccc1COc1ccc2c(c1)C(=O)CC2,-10,-5
COc1cccc(NC(=O)C2CC(=O)N(CCc3c[nH]c4ccc(Cl)cc34)C2)c1 (stereo unspecified),19,-2
Cc1cccc(CNC(=O)c2nn(C)c3c2CN(C(=O)c2ccc(F)cc2)CC3)c1,51*,-5
Cc1ccc(CNC(=O)C2CCN(c3nccn4nc(-c5ccccc5)cc34)CC2)cc1,10,2
COc1ccccc1C(=O)N1CCC2(CC1)NC(=O)c1cc(C)ccc1N2C,-6,-2
Cc1ccc(Cl)c(NC(=O)C2CCc3sc(C(=O)N(C)C)cc3C2)c1 (stereo unspecified),3,-7
CC(=O)c1cccc(NS(=O)(=O)c2ccc3[nH]c(=O)oc3c2)c1,-3,7
Cc1cccc2nnc(N3CCC(C(=O)NCc4ccccc4)CC3)n12,-1,2
CC(C)C(=O)NC(c1cccs1)c1cc(Cl)c2cccnc2c1O (stereo unspecified),18,16
CCCCCCSc1nnc(-c2ccco2)c(-c2ccco2)n1,90*,4
CCOC(=O)C1CCN(S(=O)(=O)c2ccc3[nH]c4c(c3c2)CCCCC4)CC1,71*,-5
CC1CN(C(=O)NCc2cccc(F)c2)CC1c1nc(-c2cccnc2)no1 (stereo unspecified),1,0
CN1CCC(=NOC(=O)c2ccc(F)cc2)CC1,6,-4
CC1CCc2c(sc(NC(=O)Cc3ccc4c(c3)OCO4)c2C#N)C1 (stereo unspecified),-4,-1
CC1(C)CC(=O)C2=C(C1)N(c1ccc(F)cc1)C(N)=C(C#N)C2c1cc(Br)cs1 (stereo unspecified),81*,-4
NC(=S)CS(=O)(=O)c1ccc(C(F)(F)F)cc1,.,1
Cn1c(=O)cc2c3c(c(Br)ccc31)C(=O)c1ccccc1-2,2,-2
COc1ccc(C(=O)N2CCC(Cc3nc4cccnc4n3C)C2)c(C)c1 (stereo unspecified),1,-4
COCCCNC(=O)c1ccc(C(C)C)cc1,-3,-3
COc1ccc(NC2=CC(=NS(=O)(=O)c3cc(C)ccc3C)c3ccccc3C2=O)cc1,47,7
O=C(Nc1ccc(-c2ccc([N+](=O)[O-])cc2)cc1)c1ccco1,2,-2
SMILES,mHTT CaM bind,Pf apPOL block
CS(=O)(=O)N1CCN(CCNC(=O)NCc2cccs2)CC1,-12,-5
O=C(NC1CCN(c2nnc3ccc(Cl)cn23)CC1)c1ccoc1,3,1
Cc1ccc(C2=NN(C(=O)CN3CCOCC3)C(c3ccccc3F)C2)c(C)c1 (stereo unspecified),24,0
CCCCCCCCN1CNC(=S)NC1,-1,.
Cc1cccc(N2C(=O)NC(=O)/C(=C\c3cn(CC(=O)N4CCCC4)c4ccccc34)C2=O)c1C,5,-6
CN1CCN(c2ccc(C(=O)c3ccc(Br)cc3)cc2[N+](=O)[O-])CC1,57*,4
N#CCc1nc(-c2ccc3c(c2)Cc2ccccc2-3)cs1,6,16
Cc1cccc(CNC(=O)c2nn(C)c3c2CN(C(=O)CSc2ccccc2)CC3)c1,66*,-7
CN1CCN(c2ccc(-c3cccc(NC(=O)c4cccs4)c3)nn2)CC1,-10,2
COc1ccccc1CCC(=O)N1CCc2c(nc3cc(-c4ccccc4)[nH]n3c2=O)C1,59*,3
c1cncc(C2Oc3ccccc3C3CC(c4cccs4)=NN32)c1 (stereo unspecified),25,-37
Cc1[nH]nc(-c2ccccc2)c1Br,-9,2
O=[N+]([O-])c1cc(Cl)c2cccnc2c1O,100*,-1
Cc1cccn2c(=O)c3cc(C#N)c(=N)n(CCOCCO)c3nc12,-2,-7
COc1ccc(F)cc1S(=O)(=O)N1CCC(c2nc3ccncc3n2CC(C)C)C1 (stereo unspecified),21,1
Cc1ccc(S(=O)(=O)Nc2cccc(C)c2C)cc1[N+](=O)[O-],4,-1
Oc1c(C=NCc2ccc(F)cc2)[nH]c2ccc(Br)c(Cl)c12,55*,5
